Measured values published in PubChem BioAssay AID1159580 (chemical genetic matrix, 2015).
Where “and” joins values, the source holds several entries; their conditions need not be identical. Equal entries are not always repeated. The whole screen tested about 5,500 compounds, of which about 2,000 (36%) were called active. Roughly 18% stayed inconclusive and do not appear here. Rule as the data show it: active = normalized growth mostly below about 0.91 (no sharp cut-off); inconclusive = no clear call, values can overlap the other calls; inactive = mostly above about 0.92. The list shows a part of the results.

Test: chemical genetic growth profiling, strain panel (AID 1159580);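 also: tested at 20 µM; growth read once vehicle control cultures reached saturation at 30 °C; 1 = growth at the plate median or of vehicle wells; lower values mean less growth of the strain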
Conditions: S. cerevisiae deletion strains, growth OD

Measured: normalized growth

CCCN(CCC)S(=O)(=O)c1ccc(C(=O)O)cc1
inactive: locus YAL013W, strain DEP1, hits give low values 0.992 | locus YAL021C, strain ccr4, hits give low values 0.998 | locus YAL026C, strain drs2, hits give low values 0.999 | locus YAL030W, strain snc1, hits give low values 0.992 | locus YBL061C, strain skt5, hits give low values 0.991 | locus YBR009C, strain hhf1, hits give low values 0.997 | locus YBR021W, strain FUR4, hits give low values 0.945 | locus YBR023C, strain chs3, hits give low values 0.994 | locus YBR171W, strain sec66, hits give low values 0.968 | locus YBR229C, strain ROT2, hits give low values 1 | locus YBR231C, strain swc5, hits give low values 0.955 | locus YBR279W, strain paf1, hits give low values 0.996 | locus YCL011C, strain gbp2, hits give low values 1 | locus YCL016C, strain dcc1, hits give low values 1 | locus YCL029C, strain bik1, hits give low values 1.02 | locus YCL069W, strain vba3, hits give low values 0.981 | locus YCR088W, strain abp1, hits give low values 0.993 | locus YDL005C, strain med2, hits give low values 0.987 | locus YDL035C, strain GPR1, hits give low values 0.998 | locus YDL040C, strain nat1, hits give low values 0.99 | locus YDL074C, strain BRE1, hits give low values 0.998 | locus YDL101C, strain DUN1, hits give low values 1.01 | locus YDL134C, strain PPH21, hits give low values 1 | locus YDL185W, strain tfp1, hits give low values 1.01 | locus YDL192W, strain arf1, hits give low values 1.01 | locus YDR001C, strain nth1, hits give low values 0.987 | locus YDR069C, strain doa4, hits give low values 0.987 | locus YDR101C, strain arx1, hits give low values 1 | locus YDR137W, strain rgp1, hits give low values 1.01 | locus YDR150W, strain NUM1, hits give low values 0.998 | locus YDR159W, strain sac3, hits give low values 1 | locus YDR162C, strain NBP2, hits give low values 0.999 | locus YDR195W, strain ref2 0.933 | locus YDR297W, strain sur2, hits give low values 0.998 | locus YDR318W, strain mcm21, hits give low values 1.02 | locus YDR334W, strain swr1, hits give low values 0.997 | locus YDR335W, strain msn5, hits give low values 0.992 | locus YDR388W, hits give low values 1.01 | locus YDR392W, strain spt3, hits give low values 1.01 | locus YDR502C, strain sam2, hits give low values 1.02 | locus YEL003W, strain gim4, hits give low values 0.99 | locus YEL037C, strain rad23, hits give low values 0.993 | locus YEL061C, strain CIN8 (second series), hits give low values 0.982 | locus YEL061C, strain CIN8, hits give low values 1 | locus YER015W, strain faa2, hits give low values 0.999 | locus YER016W, strain bim1, hits give low values 0.994 | locus YER110C, hits give low values 1.01 | locus YER111C, strain swi4, hits give low values 0.979 | locus YER155C, strain BEM2 (second series), hits give low values 0.978 | locus YER155C, strain BEM2, hits give low values 1.01 | locus YER167W, strain BCK2, hits give low values 1 | locus YFR010W, strain ubp6, hits give low values 0.983 | locus YGL078C, strain dbp3, hits give low values 1.01 | locus YGL086W, strain mad1, hits give low values 1 | locus YGL167C, strain pmr1, hits give low values 0.991 | locus YGL173C, strain kem1, hits give low values 0.976 | locus YGL227W, strain vid30, hits give low values 0.988 | locus YGL240W, strain doc1, hits give low values 0.976 | locus YGL248W, strain PDE1, hits give low values 1 | locus YGL253W, strain hxk2, hits give low values 1 | locus YGR078C, strain PAC10, hits give low values 0.967 | locus YGR135W, strain pre9, hits give low values 1.03 | locus YGR229C, strain SMI1, hits give low values 0.982 | locus YGR252W, strain gcn5, hits give low values 1 | locus YHR013C, strain ard1, hits give low values 0.986 | locus YHR027C, strain rpn1, hits give low values 0.999 | locus YHR030C, strain SLT2, hits give low values 1 and 1.02 | locus YHR079C, strain IRE1 (second series), hits give low values 1.01 | locus YHR079C, strain IRE1, hits give low values 1.01 | locus YHR094C, strain hxt1, hits give low values 1.01 | locus YHR129C, strain ARP1, hits give low values 1.01 | locus YHR142W, strain chs7, hits give low values 1 | locus YHR200W, strain rpn10, hits give low values 1.01 | locus YIL066C, strain RNR3, hits give low values 0.996 | locus YIL073C, strain SPO22, hits give low values 1.08 | locus YIL125W, strain kgd1, hits give low values 1.01 | locus YIR030C, strain dcg1, hits give low values 1 | locus YJL092W, strain hpr5, hits give low values 0.981 | locus YJL095W, strain BCK1 (second series), hits give low values 0.995 | locus YJL095W, strain BCK1, hits give low values 1.02 | locus YJL115W, strain asf1, hits give low values 0.989 | locus YJL129C, strain trk1, hits give low values 0.99 | locus YJL134W, strain LCB3, hits give low values 0.997 | locus YJL154C, strain vps35, hits give low values 0.99 | locus YJL164C, strain tpk1, hits give low values 1.01 | locus YJL166W, strain qcr8, hits give low values 0.966 | locus YJL168C, strain set2, hits give low values 1 | locus YJL187C, strain SWE1 (second series), hits give low values 1.01 | locus YJL187C, strain SWE1, hits give low values 0.991 | locus YJR043C, strain POL32, hits give low values 1 | locus YJR066W, strain TOR1, hits give low values 0.965
